# Assay results from the supplement of paper PMC4022240.
# ± gives the standard deviation.
# T1: HaloTag-ATRX ADD domain (163-292)
# T1 chain: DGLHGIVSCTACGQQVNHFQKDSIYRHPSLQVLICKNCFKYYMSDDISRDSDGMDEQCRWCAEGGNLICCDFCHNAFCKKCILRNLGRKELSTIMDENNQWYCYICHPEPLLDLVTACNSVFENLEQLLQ
# Key:
# Assay in all cases: peptide microarray binding signal (635 nm), min-max normalized on array (fraction of array maximum); higher = stronger binding
# Settings in all cases: peptide region: H3 1-13
# [1] = molecular target: T1, HaloTag-ATRX ADD domain (163-292)
# Description: (§1)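 Histone 13-mer peptides were synthesized as cellulose conjugates with a C-terminal 20-atom PEG linker and printed in triplicate on nitrocellulose. The sequence given is the unmodified backbone; PTMs (Kme1/2/3, Kac, Sph/Tph, Rme/Rme2a/Rme2s, Rcit) are listed in the label and the 'peptide modifications' condition. Slides were probed at 4 °C for 1 h with biotin-labelled (HQ)5-HaloTag reader fusions (ATRX-ADD, ING2-PHD) then streptavidin-Alexa647, or with rabbit histone antibodies then anti-rabbit Alexa647. The mean 635 nm signal of the triplicate spots was scaled 0-1 between the lowest and highest values on each array.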
# [2] = molecular target: HaloTag-ING2 PHD (mouse Ing2 200-280)
# Description: as §1
# [3] = molecular target: anti-H3K4me3 antibody ab8580
# Description: as §1
# [4] = molecular target: anti-H3K9me3 antibody ab8898
# Description: as §1
# [5] = peptide modifications: H3R2me2a H3K4me2, binder concentration: 1:2,000 dilution
# [6] = peptide modifications: H3R2me2a H3K4me2, binder concentration: 1:10,000 dilution
# [7] = peptide modifications: H3R2me1 H3K9me2, binder concentration: 1:2,000 dilution
# [8] = peptide modifications: H3R2me1 H3K9me2, binder concentration: 1:10,000 dilution
# [9] = peptide modifications: H3R2me2s H3K4ac, binder concentration: 1:2,000 dilution
# [10] = peptide modifications: H3R2me2s H3K4ac, binder concentration: 1:10,000 dilution
# [11] = peptide modifications: H3R2me2a H3K4me3, binder concentration: 1:2,000 dilution
# [12] = peptide modifications: H3R2me2a H3K4me3, binder concentration: 1:10,000 dilution
# [13] = peptide modifications: H3R2me1 H3T6ph, binder concentration: 1:2,000 dilution
# [14] = peptide modifications: H3R2me1 H3T6ph, binder concentration: 1:10,000 dilution
# [15] = peptide modifications: H3R2me2s H3K4me1, binder concentration: 1:2,000 dilution
# [16] = peptide modifications: H3R2me2s H3K4me1, binder concentration: 1:10,000 dilution
# [17] = peptide modifications: H3R2me2s H3K4me2, binder concentration: 1:2,000 dilution
# [18] = peptide modifications: H3R2me2s H3K4me2, binder concentration: 1:10,000 dilution
# [19] = peptide modifications: H3R2me2a H3K9me3, binder concentration: 1:2,000 dilution
# [20] = peptide modifications: H3R2me2a H3K9me3, binder concentration: 1:10,000 dilution
# [21] = peptide modifications: H3R2me1 H3T3ph, binder concentration: 1:2,000 dilution
# [22] = peptide modifications: H3R2me1 H3T3ph, binder concentration: 1:10,000 dilution
# [23] = peptide modifications: H3R2me2s H3K4me3, binder concentration: 1:2,000 dilution
# [24] = peptide modifications: H3R2me2s H3K4me3, binder concentration: 1:10,000 dilution
binder,measurement,setting,value
ARTKQTARKSTGG [H3 1-13 A Rme2a T Kme2 Q T A R K S T G G],peptide microarray binding signal,"[1]; peptide modifications: H3R2me2a H3K4me2, binder concentration: 50 nM",0.00837 ± 0.00013
same,peptide microarray binding signal,"[1]; peptide modifications: H3R2me2a H3K4me2, binder concentration: 500 nM",0.0168 ± 0.00084
same,peptide microarray binding signal,"[2]; peptide modifications: H3R2me2a H3K4me2, binder concentration: 10 nM",0.0141 ± 0.00071
same,peptide microarray binding signal,"[2]; peptide modifications: H3R2me2a H3K4me2, binder concentration: 100 nM",0.0206 ± 0.0044
same,peptide microarray binding signal,[3]; [5],0.0754 ± 0.017
same,peptide microarray binding signal,[3]; [6],0.0898 ± 0.0086
same,peptide microarray binding signal,[4]; [5],0.00464 ± 0.0004
same,peptide microarray binding signal,[4]; [6],0.00386 ± 0.00011
ARTKQTARKSTGG [H3 1-13 A Rme T K Q T A R Kme2 S T G G],peptide microarray binding signal,"[1]; peptide modifications: H3R2me1 H3K9me2, binder concentration: 50 nM",0.151 ± 0.01
same,peptide microarray binding signal,"[1]; peptide modifications: H3R2me1 H3K9me2, binder concentration: 500 nM",0.167 ± 0.011
same,peptide microarray binding signal,"[2]; peptide modifications: H3R2me1 H3K9me2, binder concentration: 10 nM",0.047 ± 0.0094
same,peptide microarray binding signal,"[2]; peptide modifications: H3R2me1 H3K9me2, binder concentration: 100 nM",0.0747 ± 0.029
same,peptide microarray binding signal,[3]; [7],0.00563 ± 0.00089
same,peptide microarray binding signal,[3]; [8],0.00873 ± 0.0023
same,peptide microarray binding signal,[4]; [7],0.022 ± 0.012
same,peptide microarray binding signal,[4]; [8],0.0186 ± 0.014
ARTKQTARKSTGG [H3 1-13 A Rme2s T Kac Q T A R K S T G G],peptide microarray binding signal,"[1]; peptide modifications: H3R2me2s H3K4ac, binder concentration: 50 nM",0.0137 ± 0.00038
same,peptide microarray binding signal,"[1]; peptide modifications: H3R2me2s H3K4ac, binder concentration: 500 nM",0.046 ± 0.0095
same,peptide microarray binding signal,"[2]; peptide modifications: H3R2me2s H3K4ac, binder concentration: 10 nM",0.0299 ± 0.0078
same,peptide microarray binding signal,"[2]; peptide modifications: H3R2me2s H3K4ac, binder concentration: 100 nM",0.0957 ± 0.0077
same,peptide microarray binding signal,[3]; [9],0.00993 ± 0.0029
same,peptide microarray binding signal,[3]; [10],0.00651 ± 0.00097
same,peptide microarray binding signal,[4]; [9],0.0137 ± 0.0005
same,peptide microarray binding signal,[4]; [10],0.00617 ± 0.00064
ARTKQTARKSTGG [H3 1-13 A Rme2a T Kme3 Q T A R K S T G G],peptide microarray binding signal,"[1]; peptide modifications: H3R2me2a H3K4me3, binder concentration: 50 nM",0.00912 ± 0.00034
same,peptide microarray binding signal,"[1]; peptide modifications: H3R2me2a H3K4me3, binder concentration: 500 nM",0.0301 ± 0.00069
same,peptide microarray binding signal,"[2]; peptide modifications: H3R2me2a H3K4me3, binder concentration: 10 nM",0.0149 ± 0.0016
same,peptide microarray binding signal,"[2]; peptide modifications: H3R2me2a H3K4me3, binder concentration: 100 nM",0.013 ± 0.0056
same,peptide microarray binding signal,[3]; [11],0.989 ± 0.041
same,peptide microarray binding signal,[3]; [12],0.193 ± 0.0034
same,peptide microarray binding signal,[4]; [11],0.249 ± 0.031
same,peptide microarray binding signal,[4]; [12],0.0997 ± 0.026
ARTKQTARKSTGG [H3 1-13 A Rme T K Q Tph A R K S T G G],peptide microarray binding signal,"[1]; peptide modifications: H3R2me1 H3T6ph, binder concentration: 50 nM",0.00589 ± 0.00086
same,peptide microarray binding signal,"[1]; peptide modifications: H3R2me1 H3T6ph, binder concentration: 500 nM",0.00971 ± 0.00097
same,peptide microarray binding signal,"[2]; peptide modifications: H3R2me1 H3T6ph, binder concentration: 10 nM",0.00269 ± 4e-05
same,peptide microarray binding signal,"[2]; peptide modifications: H3R2me1 H3T6ph, binder concentration: 100 nM",0.0186 ± 0.0023
same,peptide microarray binding signal,[3]; [13],0.000774 ± 4.3e-05
same,peptide microarray binding signal,[3]; [14],0.000799 ± 2.2e-05
same,peptide microarray binding signal,[4]; [13],0.0018 ± 6.1e-05
same,peptide microarray binding signal,[4]; [14],0.000634 ± 1.2e-05
ARTKQTARKSTGG [H3 1-13 A Rme2s T Kme Q T A R K S T G G],peptide microarray binding signal,"[1]; peptide modifications: H3R2me2s H3K4me1, binder concentration: 50 nM",0.00815 ± 0.00038
same,peptide microarray binding signal,"[1]; peptide modifications: H3R2me2s H3K4me1, binder concentration: 500 nM",0.0162 ± 0.0009
same,peptide microarray binding signal,"[2]; peptide modifications: H3R2me2s H3K4me1, binder concentration: 10 nM",0.00573 ± 0.00037
same,peptide microarray binding signal,"[2]; peptide modifications: H3R2me2s H3K4me1, binder concentration: 100 nM",0.0481 ± 0.011
same,peptide microarray binding signal,[3]; [15],0.0368 ± 0.009
same,peptide microarray binding signal,[3]; [16],0.0228 ± 0.00057
same,peptide microarray binding signal,[4]; [15],0.00405 ± 0.0004
same,peptide microarray binding signal,[4]; [16],0.00329 ± 0.00019
ARTKQTARKSTG [H3 1-13 A Rme2s T Kme2 Q T A R K S T G],peptide microarray binding signal,"[1]; peptide modifications: H3R2me2s H3K4me2, binder concentration: 50 nM",0.00476 ± 0.00032
same,peptide microarray binding signal,"[1]; peptide modifications: H3R2me2s H3K4me2, binder concentration: 500 nM",0.00814 ± 0.00041
same,peptide microarray binding signal,"[2]; peptide modifications: H3R2me2s H3K4me2, binder concentration: 10 nM",0.00967 ± 0.00038
same,peptide microarray binding signal,"[2]; peptide modifications: H3R2me2s H3K4me2, binder concentration: 100 nM",0.0142 ± 0.0012
same,peptide microarray binding signal,[3]; [17],0.0186 ± 0.0024
same,peptide microarray binding signal,[3]; [18],0.01061 ± 5.4e-05
same,peptide microarray binding signal,[4]; [17],0.00287 ± 0.00041
same,peptide microarray binding signal,[4]; [18],0.00225 ± 0.00017
ARTKQTARKSTGG [H3 1-13 A Rme2a T K Q T A R Kme3 S T G G],peptide microarray binding signal,"[1]; peptide modifications: H3R2me2a H3K9me3, binder concentration: 50 nM",0.553 ± 0.21
same,peptide microarray binding signal,"[1]; peptide modifications: H3R2me2a H3K9me3, binder concentration: 500 nM",0.325 ± 0.0057
same,peptide microarray binding signal,"[2]; peptide modifications: H3R2me2a H3K9me3, binder concentration: 10 nM",0.0188 ± 0.00063
same,peptide microarray binding signal,"[2]; peptide modifications: H3R2me2a H3K9me3, binder concentration: 100 nM",0.0327 ± 0.0029
same,peptide microarray binding signal,[3]; [19],0.0294 ± 0.003
same,peptide microarray binding signal,[3]; [20],0.0254 ± 0.0048
same,peptide microarray binding signal,[4]; [19],0.328 ± 0.013
same,peptide microarray binding signal,[4]; [20],0.254 ± 0.069
ARTKQTARKSTGG [H3 1-13 A Rme Tph K Q T A R K S T G G],peptide microarray binding signal,"[1]; peptide modifications: H3R2me1 H3T3ph, binder concentration: 50 nM",0.00649 ± 0.00021
same,peptide microarray binding signal,"[1]; peptide modifications: H3R2me1 H3T3ph, binder concentration: 500 nM",0.0224 ± 0.0029
same,peptide microarray binding signal,"[2]; peptide modifications: H3R2me1 H3T3ph, binder concentration: 10 nM",0.00382 ± 7e-05
same,peptide microarray binding signal,"[2]; peptide modifications: H3R2me1 H3T3ph, binder concentration: 100 nM",0.0254 ± 0.0015
same,peptide microarray binding signal,[3]; [21],0.00321 ± 0.0015
same,peptide microarray binding signal,[3]; [22],0.00183 ± 0.00011
same,peptide microarray binding signal,[4]; [21],0.00154 ± 0.00026
same,peptide microarray binding signal,[4]; [22],0.000692 ± 1.5e-05
ARTKQTARKSTGG [H3 1-13 A Rme2s T Kme3 Q T A R K S T G G],peptide microarray binding signal,"[1]; peptide modifications: H3R2me2s H3K4me3, binder concentration: 50 nM",0.00893 ± 9.3e-05
same,peptide microarray binding signal,"[1]; peptide modifications: H3R2me2s H3K4me3, binder concentration: 500 nM",0.0273 ± 0.0066
same,peptide microarray binding signal,"[2]; peptide modifications: H3R2me2s H3K4me3, binder concentration: 10 nM",0.0555 ± 0.0092
same,peptide microarray binding signal,"[2]; peptide modifications: H3R2me2s H3K4me3, binder concentration: 100 nM",0.0641 ± 0.027
same,peptide microarray binding signal,[3]; [23],0.674 ± 0.053
same,peptide microarray binding signal,[3]; [24],0.326 ± 0.034
same,peptide microarray binding signal,[4]; [23],0.228 ± 0.057
same,peptide microarray binding signal,[4]; [24],0.113 ± 0.034
